# From PubChem BioAssay (NCATS)
# Results filed as inconclusive are left out. Where a call stands in place of a potency, no number is given. Values without a mark were called inactive. Activity calls are given as the source filed them. The call rests on the fitted dose curve; in most records, active means well fitted inhibition curve with a large enough effect; inconclusive means small, poorly fitted or top-dose-only effect; inactive means flat fitted curve, though single readings scatter. Numbered stars: 1 amine (or outer) side, 2 acyl side, 3 side chain; on linkers, the order of the positions; unused ones are H or OH. Bridge positions count the residues as written; N and C are the ends. Square brackets hold non-standard residues; d marks the D form. Peptide text beside a SMILES is read from it. I, II: the chains in the order shown. Actinocin(9to1) = Cc1c2oc3c(C)ccc(C(=O)[*:1])c3nc-2c(C(=O)[*:2])c(N)c1=O; NMeV = CN[C@H](C(=O)O)C(C)C; Sar = CNCC(=O)O
# Columns and labels:
# [1] = qHTS profiling for inhibitors of Plasmodium falciparum proliferation (AID 504749); further: nearly all actives have a fitted effect of over 60% in size; conditions: P. falciparum in erythrocytes, SYBR Green DNA, 72 h
# Outline: (§1)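 Readout was DNA-dye fluorescence from lysed cultures, ex 485/em 535 nm. Parasitized red cells had grown 72 h with compound; data scaled between 0.29 uM artemisinin and DMSO wells and corrected using vehicle-only plates.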
# [2] = test system: 3D7; assay: as above; conditions: P. falciparum in erythrocytes, SYBR Green DNA, 72 h; series mostly up to 28.7 µM
# Outline: as §1
# [3] = test system: 7G8; assay: as above; conditions: P. falciparum in erythrocytes, SYBR Green DNA, 72 h; series mostly up to 28.7 µM
# Outline: as §1
# [4] = test system: AA1029; assay: as above; conditions: P. falciparum in erythrocytes, SYBR Green DNA, 72 h; series mostly up to 28.7 µM
# Outline: as §1
# [5] = test system: AS120; assay: as above; conditions: P. falciparum in erythrocytes, SYBR Green DNA, 72 h; series mostly up to 28.7 µM
# Outline: as §1
# [6] = test system: ATS189; assay: as above; conditions: P. falciparum in erythrocytes, SYBR Green DNA, 72 h; series mostly up to 28.7 µM
# Outline: as §1
# [7] = test system: ATS95; assay: as above; conditions: P. falciparum in erythrocytes, SYBR Green DNA, 72 h; series mostly up to 28.7 µM
# Outline: as §1
# [8] = at 12.8 µM (top of the series), parasite line A
# [9] = at 12.8 µM (top of the series), parasite line B
# [10] = at 28.7 µM (top of the series), parasite line A
# [11] = at 28.7 µM (top of the series), parasite line B
# Potency means the concentration at half of the fitted maximal effect.
SMILES,Potency ([1]; parasite line A),Potency ([1]; parasite line B),Potency [2],Potency [3],Potency [4],Potency [5],Potency [6],Potency [7],"activity, negative = inhibition [1, 8] [%]","activity, negative = inhibition [1, 9] [%]","activity, negative = inhibition [1, 10] [%]","activity, negative = inhibition [1, 11] [%]"
CCCCCCCCCCCCCCCC[N+](C)(C)CC,3.98 µM (active),5.01 µM (active),3.55 µM (active),3.55 µM (active),4.47 µM (active),5.01 µM (active),10 µM (active),6.31 µM (active),–,–,–,–
NCCc1ccn[nH]1,–,–,inactive,inactive,inactive,inactive,inactive,inactive,6.26,12.5,–,–
NCCC(O)(P(=O)(O)O)P(=O)(O)O,–,–,inactive,inactive,inactive,inactive,inactive,inactive,–,–,4.48,-11.5
CCn1cc(C(=O)O)c(=O)c2cnc(N3CCCC3)nc21,–,–,inactive,inactive,inactive,inactive,inactive,inactive,-13.8,2.72,–,–
COc1c2occc2c(OC)c2c(=O)cc(C)oc12,–,–,inactive,inactive,inactive,inactive,inactive,inactive,5.55,4.52,–,–
COc1cc(-c2ccc(=O)[nH]n2)ccc1OC(F)F,11.2 µM (active),0.891 µM (active),inactive,inactive,0.178 µM (active),0.891 µM (active),inactive,0.251 µM (active),–,–,–,–
COc1cc(OC)cc(OC)c1,–,–,inactive,inactive,inactive,inactive,inactive,inactive,–,–,14.7,2.05
Cc1ccnc(NS(=O)(=O)c2ccc(N)cc2)n1,–,–,inactive,inactive,inactive,inactive,inactive,inactive,9.46,-14.9,–,–
Cc1c(C)n(CCN(C)C)c2ccc(C(=O)OCCN(C)C)cc12,–,–,inactive,8.91 µM (active),inactive,inactive,inactive,inactive,–,–,-7.71,-8.88
CCN(CC)C(=O)N1CCN(C)CC1,–,–,inactive,inactive,inactive,inactive,inactive,inactive,5.24,18.6,–,–
CC1=C(C(=O)OC(C)C)C(c2cccc([N+](=O)[O-])c2)C(C(=O)OC2CN(C(c3ccccc3)c3ccccc3)C2)=C(N)N1 (stereo unspecified),3.55 µM (active),7.08 µM (active),7.08 µM (active),3.16 µM (active),7.08 µM (active),4.47 µM (active),7.08 µM (active),11.2 µM (active),–,–,–,–
COC1=CC(=O)C[C@@H](C)[C@]12Oc1c(Cl)c(OC)cc(OC)c1C2=O,–,–,inactive,inactive,inactive,inactive,inactive,inactive,–,–,4.87,-1.47
C[N+]1(CCCCC[N+]2(C)CCCC2)CCCC1,–,–,inactive,inactive,inactive,inactive,inactive,inactive,–,–,2.83,3.44
CCOc1ccc2nc3cc(N)ccc3c(N)c2c1,7.94 µM (active),5.01 µM (active),11.2 µM (active),1.78 µM (active),7.94 µM (active),8.91 µM (active),7.08 µM (active),10 µM (active),–,–,–,–
CN(C)/N=N/c1nc[nH]c1C(N)=O,–,–,inactive,inactive,inactive,inactive,inactive,inactive,–,–,8.05,1.17
COc1cc2c(cc1OC)C(C(C(=O)N(CCc1ccc(OC)c(OC)c1OC)CCc1ccc(OC)c(OC)c1OC)c1ccccc1)=NCC2 (stereo unspecified),–,–,4.47 µM (active),0.316 µM (active),2.51 µM (active),inactive,inactive,3.55 µM (active),–,–,14.8,-1.99
CC(=O)Oc1ccc(C(=C2CCCCC2)c2ccc(OC(C)=O)cc2)cc1,–,–,inactive,inactive,inactive,inactive,inactive,inactive,–,–,6.38,9.72
CCOC(=O)c1cccc(N)c1,–,–,inactive,inactive,inactive,inactive,inactive,inactive,–,–,6.66,6.86
O=C1CCC(c2ccc(-n3ccnc3)cc2)=NN1,–,–,inactive,inactive,inactive,inactive,inactive,inactive,–,–,16,14.3
CC(C)(CO)[C@@H](O)C(=O)NCCCO,–,–,inactive,inactive,inactive,inactive,inactive,inactive,–,–,10.4,-1.02
"Cc1c2oc3c(C)ccc(C(=O)N[C@@H]4C(=O)N[C@H](C(C)C)C(=O)N5CCC[C@H]5C(=O)N(C)CC(=O)N(C)[C@@H](C(C)C)C(=O)O[C@@H]4C)c3nc-2c(C(=O)N[C@@H]2C(=O)N[C@H](C(C)C)C(=O)N3CCC[C@H]3C(=O)N(C)CC(=O)N(C)[C@@H](C(C)C)C(=O)O[C@@H]2C)c(N)c1=O (I: T[dV]P[Sar][NMeV] / II: T[dV]P[Sar][NMeV]; ester I:1-I:C, II:1-II:C; linker I:N-II:N via Actinocin(9to1))",0.0035 µM (active),0.0063 µM (active),0.0056 µM (active),0.0013 µM (active),0.0045 µM (active),0.0045 µM (active),0.0032 µM (active),0.004 µM (active),–,–,–,–
CN1C2CCC1CC(OC(=O)c1c[nH]c3ccccc13)C2 (stereo unspecified),–,–,inactive,10 µM (active),inactive,inactive,inactive,inactive,–,–,9.99,3.24
Cc1ncc(CSSCc2cnc(C)c(O)c2CO)c(CO)c1O,–,–,inactive,inactive,inactive,inactive,inactive,inactive,–,–,0.466,-3.16
CCCCOc1ccc(C(=O)CCN2CCCCC2)cc1,–,–,inactive,inactive,inactive,inactive,inactive,inactive,2.86,-20.7,–,–
COc1ccc(/C=C/C(=O)c2ccc(OC)cc2OC)cc1,3.16 µM (active),8.91 µM (active),10 µM (active),5.01 µM (active),6.31 µM (active),8.91 µM (active),5.62 µM (active),11.2 µM (active),–,–,–,–
CCCCCCC[N+](CC)(CC)CCCCc1ccc(Cl)cc1,1.78 µM (active),2.24 µM (active),1.41 µM (active),0.631 µM (active),2 µM (active),2.51 µM (active),2.82 µM (active),2.24 µM (active),–,–,–,–
O=C(O)CCCCC(=O)O,–,–,inactive,inactive,inactive,inactive,inactive,inactive,–,–,-0.183,5.83
